A short description of test [1]: NCI Yeast Anticancer Drug Screen. Data for the rad50 strain (AID 155).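 Further: 0% = growth of vehicle-only cultures of the same strain.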 The note with it: S. cerevisiae rad50 strain growth inhibition; at 50.0 µM; stronger effect = higher value. The gist of the method: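 Yeast carrying a defined DNA repair defect were exposed to test compounds, and growth was compared with vehicle-treated controls to give percent inhibition.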
Test [2] can be described thus: NCI Yeast Anticancer Drug Screen. Data for the mec2-1 strain (AID 157). The note with it: S. cerevisiae mec2-1 strain, at 50.0 µM, stronger effect = higher value. The gist of the method:
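Growth inhibition is read against vehicle-treated controls after compound exposure of the mec2-1 yeast strain, which is defective in DNA damage repair or cell cycle control.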

Test [3] in a line: NCI Yeast Anticancer Drug Screen. Data for the sgs1 mgt1 strain (AID 161).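 Further: 0% = growth of cultures given vehicle only.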 The settings on record: S. cerevisiae sgs1 mgt1 strain, at 50.0 µM, stronger effect = higher value. The procedure, abridged: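 Percent growth inhibition was derived by comparing compound-exposed mutant yeast with vehicle-exposed cultures. The strain carries alterations in DNA damage repair.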
Test [4] is described as follows: NCI Yeast Anticancer Drug Screen. Data for the cln2 rad14 strain (AID 165).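 Further: 0% = growth equal to vehicle treated cultures.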 The settings on record: S. cerevisiae cln2 rad14 strain, at 50.0 µM, stronger effect = higher value. The gist of the method:
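Growth inhibition, relative to vehicle-treated controls, is the read-out. The test organism is a yeast strain with defined genetic alterations, cln2 rad14.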

The nature of test [5]: NCI Yeast Anticancer Drug Screen. Data for the bub3 strain (AID 167). The note with it: S. cerevisiae bub3 mutant strain, at 50.0 µM, stronger effect = higher value. The gist of the method:
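Compounds were applied to a genetically altered yeast strain carrying a cell-cycle control defect. Growth inhibition was scored against vehicle-treated controls.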

The nature of test [6]: NCI Yeast Anticancer Drug Screen. Data for the mlh1 rad18 strain (AID 175). The settings on record: S. cerevisiae mlh1 rad18 strain growth inhibition; at 50.0 µM; stronger effect = higher value. The gist of the method: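 Cells of a genetically altered yeast strain, deficient in DNA damage repair, were treated with compound. Their growth was then compared with that of vehicle-treated cultures to give inhibition.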

“And” between values parts separate entries of the source, which are not always exact repeats. Equal values may be shown once. About 79,000 compounds went through this panel and 15% of them were active in at least one assay; those are over-represented in the sample as a whole. Some structures have more than one record in an assay (separate samples or runs), and their calls can disagree. The source made the active and inactive calls. No stated cut-off is given here; in the data, active means growth inhibition above about 70%; inactive means the rest. Where a SMILES comes first, the peptide text is derived from it. The star is where a group is joined. Boc = CC(C)(C)OC(=O)*

Turning to `O=C(CCCC(=O)NO)NO`, the growth inhibition in test [1] was 5.4% (inactive) and 2.75% (inactive); in test [2], -2.25% (inactive) and 0.6% (inactive); in test [3], -1.3% (inactive) and -6.9% (inactive); in test [4], -8.15% (inactive) and -26.6% (inactive); in test [5], -5.05% (inactive) and -22.9% (inactive); in test [6], 2.65% (inactive) and -37.4% (inactive).
For the molecule `COC(=O)C(C)NC(=O)C(CCSC)NC(=O)C(Cc1ccccc1)NC(=O)OC(C)(C)C` (stereo not drawn) (Boc-Phe-Met-Ala-OMe; configuration not given here), the growth inhibition in test [1] is -7.05% (inactive) and 1.75% (inactive); in test [2] it was -15.3% (inactive) and 1.15% (inactive); in test [3], 2.4% (inactive) and 6.3% (inactive); in test [4], 5.05% (inactive) and 10.7% (inactive); in test [5], 0.15% (inactive) and -11.9% (inactive); in test [6], 12.4% (inactive) and -70.9% (inactive).
With `CCCSc1nc(COC(=O)NC)c(COC(=O)NC)n1C`, the growth inhibition is -5.1% (inactive) and -10% (inactive) in test [1]; -25.1% (inactive) and 2% (inactive) in test [2]; -5.8% (inactive) and -9.1% (inactive) in test [3]; -12% (inactive) and 2.95% (inactive) in test [4]; -5.1% (inactive) and -2% (inactive) in test [5]; -20.4% (inactive) and 4.85% (inactive) in test [6].
With `OC1C(O)C2(c3ccccc3)OC1(c1ccccc1)c1ccccc12` (stereo unspecified), the growth inhibition in test [1] is 13.2% (inactive) and 7.35% (inactive); in test [2], -5.9% (inactive) and -2.35% (inactive); in test [3] it was -5.8% (inactive) and -5.6% (inactive); in test [4], 4.35% (inactive) and 2% (inactive); in test [5] it was -0.25% (inactive) and -1% (inactive); in test [6] it was -13.5% (inactive) and -9.9% (inactive).
Take `CN(C)COC(=S)S`: the growth inhibition in test [1] was -7.65% (inactive) and 4.05% (inactive); in test [2], -14.4% (inactive) and 3.65% (inactive); in test [3], -3.8% (inactive) and -1.7% (inactive); in test [4], -30.9% (inactive) and 3.55% (inactive); in test [5], 1.75% (inactive) and -5.5% (inactive); in test [6], -3.9% (inactive) and 2.1% (inactive).
With `O=[N+]([O-])C(CO)(CO)CO`, the growth inhibition was -11.3% (inactive) and 11.1% (inactive) in test [1]; -6.25% (inactive) and 1.95% (inactive) in test [2]; -6% (inactive) and 6.85% (inactive) in test [3]; -22.4% (inactive) and 3.45% (inactive) in test [4]; -2.55% (inactive) and 2.6% (inactive) in test [5]; -7.2% (inactive) and 2.65% (inactive) in test [6].
As to `CN(C)CC1CCCC(CN2CCCCC2)C1=O` (stereo unspecified), the growth inhibition is -13.3% (inactive) and -7.95% (inactive) in test [1]; -37.8% (inactive) and 9.7% (inactive) in test [2]; -33.5% (inactive) and 8.2% (inactive) in test [3]; 4.6% (inactive) and -38.9% (inactive) in test [4]; -11.6% (inactive) and -9.5% (inactive) in test [5]; -6.4% (inactive) and 9.4% (inactive) in test [6].
Turning to `COC1C(OC(C)=O)CC(=O)OC(C)C/C=C/C=C\C(O)C(C)CC(CC=O)C1OC1OC(C)C(OC2CC(C)(O)C(OC(=O)CC(C)C)C(C)O2)C(N(C)C)C1O` (stereo unspecified), the growth inhibition in test [1] is -0.2% (inactive) and -2.9% (inactive); in test [2] it was -10.4% (inactive) and -25.7% (inactive); in test [3] it was -22.6% (inactive) and -34% (inactive); in test [4], -4.95% (inactive) and 4.75% (inactive); in test [5] it was -27.1% (inactive) and -30.9% (inactive); in test [6], -2% (inactive) and -6.85% (inactive).
In the case of `CC(=O)OCC(OC(C)=O)C(OC(C)=O)C(OC(C)=O)C(C=NN(C(C)=O)S(=O)(=O)c1ccc(/C=C2\NC(=O)NC2=O)cc1)OC(C)=O` (stereo unspecified), the growth inhibition in test [1] was 2.7% (inactive) and 15.3% (inactive); in test [2] it was 13.4% (inactive) and 0.65% (inactive); in test [3], 26.6% (inactive) and 11.7% (inactive); in test [4], 24.1% (inactive) and 30.6% (inactive); in test [5] it was -5.25% (inactive) and 7.15% (inactive); in test [6], 25.8% (inactive) and 18.2% (inactive).
Consider `COC1OC(COC(=O)NCCCCC(=O)C(F)(F)C(F)(F)C(F)(F)C(F)(F)C(F)(F)C(F)(F)C(F)(F)F)C(O)C(O)C1O` (stereo unspecified), for which the growth inhibition was -34.9% (inactive) and -29.9% (inactive) in test [1]; -22.2% (inactive) and -30.1% (inactive) in test [2]; -10% (inactive) and -11.4% (inactive) in test [3]; -2.5% (inactive) and -8.2% (inactive) in test [4]; -18.4% (inactive) and -26.4% (inactive) in test [5]; -2.9% (inactive) and -3.6% (inactive) in test [6].
For the molecule `O=C1Nc2ccccc2C(=O)C1=Ic1ccccc1`, the growth inhibition in test [1] was 5% (inactive) and -15.9% (inactive); in test [2], -11.6% (inactive) and -15.4% (inactive); in test [3] it was -0.55% (inactive) and -9.6% (inactive); in test [4], -6% (inactive) and -25.2% (inactive); in test [5], -7.1% (inactive) and -4.5% (inactive); in test [6], 4.15% (inactive) and 17.8% (inactive).
For the molecule `O=S(=O)(O)CCO`, the growth inhibition was 13.6% (inactive) and -1.9% (inactive) in test [1]; -8.35% (inactive) and -8.7% (inactive) in test [2]; 20.7% (inactive) and 9.75% (inactive) in test [3]; 19.1% (inactive) and 16.2% (inactive) in test [4]; 0.3% (inactive) and -3.5% (inactive) in test [5]; 2.25% (inactive) and 28% (inactive) in test [6].
Consider `Cn1cc(NC(=O)c2cc(NC(=O)c3cc(NC=O)cn3C)cn2C)cc1C(=O)NCCC(=N)N`, for which the growth inhibition in test [1] is 5.1% (inactive) and 89.8% (active); in test [2] it was 6.75% (inactive) and 91.5% (active); in test [3], -2.2% (inactive) and 91.7% (active); in test [4], 22.9% (inactive) and 88.5% (active); in test [5], -1.75% (inactive) and 91.3% (active); in test [6], 12.9% (inactive) and 90% (active).
As for `COC1OCC(OC(=O)c2ccccc2)C(OC(=O)c2ccccc2)C1OC(=O)c1ccccc1` (stereo unspecified), the growth inhibition is 7.5% (inactive) and 19.6% (inactive) in test [1]; 1.15% (inactive) and -3.25% (inactive) in test [2]; 15.7% (inactive) and -3.7% (inactive) in test [3]; 19.5% (inactive) and -0.3% (inactive) in test [4]; -1.55% (inactive) and -3.65% (inactive) in test [5]; 6.15% (inactive) and -8.55% (inactive) in test [6].
For `CC(=O)NC1CCC(C(F)(F)F)CC1` (stereo unspecified), the growth inhibition in test [1] was 9.9% (inactive) and 2.15% (inactive); in test [2] it was 5.75% (inactive) and -5.7% (inactive); in test [3] it was -9.5% (inactive) and -4.95% (inactive); in test [4] it was -6.2% (inactive) and -21.2% (inactive); in test [5] it was -1.75% (inactive) and -2.55% (inactive); in test [6], 12.8% (inactive) and 8.05% (inactive).
On to `O=C(CCCOc1ccc(Cl)cc1Cl)NC(Cc1c[nH]c2ccccc12)C(=O)O` (stereo unspecified), for which the growth inhibition was -1.3% (inactive) and 1.5% (inactive) in test [1]; 0.15% (inactive) and -1.95% (inactive) in test [2]; 4.3% (inactive) and -3.6% (inactive) in test [3]; 19.1% (inactive) and 18.7% (inactive) in test [4]; -17.6% (inactive) and -17.1% (inactive) in test [5]; 7.2% (inactive) and 10.7% (inactive) in test [6].
Regarding `NCCCNCCCCNCCCN`, the growth inhibition in test [1] is 14.1% (inactive) and -12.6% (inactive); in test [2], 30.6% (inactive) and -27.4% (inactive); in test [3], 14.2% (inactive) and -14.9% (inactive); in test [4] it was 8.5% (inactive) and -10.2% (inactive); in test [5] it was 28% (inactive) and -15.6% (inactive); in test [6], 19.6% (inactive) and 3% (inactive).
With `CC1=C/C(=C(\c2cc(C)c(O)c(C(=O)O)c2)c2c(Cl)ccc(S(=O)(=O)O)c2Cl)C=C(C(=O)O)C1=O`, the growth inhibition was 25.6% (inactive) and -15.2% (inactive) in test [1]; 0.1% (inactive) and -0.75% (inactive) in test [2]; 22.8% (inactive) and -4.2% (inactive) in test [3]; 21.1% (inactive) and -2.6% (inactive) in test [4]; -3.05% (inactive) and -7.4% (inactive) in test [5]; 41.5% (inactive) and -2.55% (inactive) in test [6].
Take `O=C(O)CC(O)C(=O)O` (stereo unspecified): the growth inhibition in test [1] was -2.95% (inactive) and 0.45% (inactive); in test [2], -20.2% (inactive) and 3.55% (inactive); in test [3], -39.1% (inactive) and -1.05% (inactive); in test [4], -19.6% (inactive) and 3.85% (inactive); in test [5], 5.25% (inactive) and -2.85% (inactive); in test [6], -43% (inactive) and -1.2% (inactive).
Turning to `C/C(=N\NC(N)=O)c1ccc(Cl)cc1`, the growth inhibition in test [1] was 27.9% (inactive) and 9.05% (inactive); in test [2], 10.8% (inactive) and -3.65% (inactive); in test [3], 2% (inactive) and -6.25% (inactive); in test [4], 9.6% (inactive) and -8.65% (inactive); in test [5], -4.15% (inactive) and 6% (inactive); in test [6], 7.3% (inactive) and 10.7% (inactive).
Turning to `O=C(CCl)NC(Cc1c[nH]c2ccccc12)C(=O)O` (stereo unspecified), the growth inhibition was -7.95% (inactive) and 9.8% (inactive) in test [1]; -50.7% (inactive) and -0.75% (inactive) in test [2]; 1.1% (inactive) and -0.95% (inactive) in test [3]; 23.3% (inactive) and 14.8% (inactive) in test [4]; -10.2% (inactive) and 8.7% (inactive) in test [5]; 4.25% (inactive) and -1.05% (inactive) in test [6].

These data come from PubChem BioAssay (NCI).
